Compound activity as filed in PubChem.
Hits are enriched below; roughly 2.4% of the tested compounds scored in any of these assays.
PfGluPho inh: PfG6PD (Plasmodium falciparum) enzyme inhibition; 350,000 compounds, 0.78% hits; inhibition, % at 20 µM; AID 504690; PfGluPho enzyme, NADPH resazurin-diaphorase fluorescence;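 active = inhibition reaching at least a set limit at 20 µM in the primary screen, cut at about 59% in these data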
Yeast superoxide: caloric restriction mimetics inhibiting age-related superoxide in yeast; S. cerevisiae aged cells, superoxide DHE fluorescence; stronger effect = lower value; superoxide response (% of plate mean), % at 10 µM; 330,000 compounds, 0.18% hits; AID 2690;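 active = superoxide response under a set limit, about three screen SD below normal, cut at about 65% in these data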;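 note: yeast aged for seven days with compound at 30 °C before DHE staining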
APOBEC3G inh: inhibitors of human APOBEC3G DNA deaminase | recombinant A3G, ssDNA deamination FAM/TAMRA fluorescence | 330,000 compounds, 0.28% hits | inhibition, % at 20 µM;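 active = inhibition of at least 40% at 20 µM, with no more than 30% in the related APOBEC3A deaminase screen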
Target sequence (Q9HC16 whole entry, looked up): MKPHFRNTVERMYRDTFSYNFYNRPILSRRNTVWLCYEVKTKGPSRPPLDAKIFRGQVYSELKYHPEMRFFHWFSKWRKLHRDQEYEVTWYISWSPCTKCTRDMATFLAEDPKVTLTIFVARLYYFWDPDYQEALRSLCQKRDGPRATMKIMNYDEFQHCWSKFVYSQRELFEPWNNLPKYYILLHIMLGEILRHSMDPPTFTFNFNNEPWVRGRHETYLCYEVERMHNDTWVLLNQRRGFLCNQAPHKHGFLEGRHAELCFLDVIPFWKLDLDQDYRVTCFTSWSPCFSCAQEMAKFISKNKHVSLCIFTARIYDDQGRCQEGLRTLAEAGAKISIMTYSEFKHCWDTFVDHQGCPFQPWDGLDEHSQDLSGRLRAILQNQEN
PfM18AAP inh-1: blocks P. falciparum M18 aspartyl aminopeptidase; recombinant PfM18AAP, H-Glu-NHMec fluorogenic cleavage; inhibition, % at 7.35 µM; 290,000 compounds, 1.2% hits; AID 1822;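 active = inhibition above the campaign mean inhibition over all tested compounds plus 3 SD, cut at about 28% in these data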
APOBEC3A inh: inhibitors of human APOBEC3A DNA deaminase | recombinant A3A, FAM/TAMRA ssDNA deamination fluorescence | inhibition, % at 20 µM | 330,000 compounds, 0.41% hits | AID 493011;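 active = at least 40% inhibition at 20 µM here, with at most 30% in a related deaminase screen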
Target sequence (P31941 whole entry, looked up): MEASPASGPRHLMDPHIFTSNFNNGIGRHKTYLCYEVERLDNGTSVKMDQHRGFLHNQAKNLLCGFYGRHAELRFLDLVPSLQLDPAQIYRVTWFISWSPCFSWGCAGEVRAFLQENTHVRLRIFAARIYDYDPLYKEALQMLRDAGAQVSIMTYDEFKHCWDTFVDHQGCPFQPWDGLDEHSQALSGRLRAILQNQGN
PfM18AAP inh-2: confirmation of Plasmodium falciparum M18 aspartyl aminopeptidase inhibitors; shares compounds with PfM18AAP inh-1; recombinant PfM18AAP, H-Glu-NHMec fluorogenic cleavage; inhibition, % at 7.35 µM; 2,400 compounds, 28% hits; AID 2170;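 active = mean inhibition over replicate wells above the hit cutoff set for the earlier primary screen, cut at about 29% in these data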
CTSL1 confirm: counter-screen for PFM18AAP inhibitors: confirmation of human cathepsin L inhibitors; shares compounds with PfM18AAP inh-1; purified cathepsin L1, Z-Leu-Arg-MCA fluorescence; inhibition, % at 5.96 µM; 2,400 tested, under 10 active;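 active = average inhibition across replicates above the hit cutoff set in the earlier primary screen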
Superoxide pick: yeast aging superoxide inhibition, cherry pick confirmation. superoxide response (% of plate), % at 10 µM. 850 compounds, 1% hits. shares compounds with Yeast superoxide. AID 434994. S. cerevisiae aging, superoxide DHE fluorescence; stronger effect = lower value;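 active = superoxide signal below 65% of the plate average of sample wells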;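 note: cells aged with compound for 7 days at 30 degrees C before staining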
DHE counter: DHE fluorescence interference, counter-screen artifact; shares compounds with Yeast superoxide; S. cerevisiae BY4741, flow cytometry; stronger effect = lower value; fluorescence response, % at 10 µM; 850 tested, under 10 active;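 active = fluorescence response below 15%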;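 note: lower means stronger quenching of DHE signal or ROS scavenging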
PfG6PD confirm: PfG6PD inhibition, single-dose confirmed; 2,400 compounds, 34% hits; shares compounds with PfGluPho inh; recombinant PfGluPho, NADPH-diaphorase-resazurin fluorescence; inhibition, % at 20 µM;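 active = inhibition of at least 50% at 20 µM in any single replicate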
Hits are given with their value; 0 = inactive; - = no result given.

SMILES | PfGluPho inh | Yeast superoxide | APOBEC3G inh | PfM18AAP inh-1 | APOBEC3A inh | Superoxide pick | DHE counter | others
C/C(=C/c1oc2ccc(O)cc2c1[N+](=O)[O-])N(C)C | 0 | 0 | 0 | 37 | 0 | - | - | PfM18AAP inh-2=0;CTSL1 confirm=0
Cc1ccc(N(Cc2cc(=O)[nH]c3ccccc23)C(=O)CCl)c(C)c1 | 0 | 0 | 0 | 0 | 0 | - | -
CCN(CC)S(=O)(=O)c1ccc(N2CCCC2)c(NC(=O)Cc2c(F)cccc2Cl)c1 | 0 | 0 | 0 | 0 | 0 | 0 | 0
O=C1NC(=O)C2(C=C(c3ccccc3)C(O)(c3ccccc3)C2)N1 (stereo unspecified) | 0 | - | - | - | - | - | -
Nc1ccccc1N1CCN(C(=O)c2ccccc2)CC1 | 0 | 0 | 0 | 0 | 0 | 0 | 0
Cc1ccc(N2CCN(C(=O)c3cccc([N+](=O)[O-])c3)CC2)cc1Cl | 0 | 0 | 0 | 0 | 0 | 0 | 0
O=C1C=C(NC2=CC3OC(c4ccccc4)OCC3OC2=O)CCC1 (stereo unspecified) | 0 | 60 | - | 0 | - | 0 | 0
NC(c1ccncc1)c1ccc(Cl)cc1 (stereo unspecified) | 0 | - | - | - | - | - | -
CCOc1ccccc1C(=O)N1CCN(c2cccc(Cl)c2)CC1 | 0 | 0 | 0 | 0 | 0 | 0 | 0
O=C(CN1CCN(C(=O)c2c(F)cccc2F)CC1)Nc1ccccc1C(F)(F)F | 0 | 52 | 0 | 0 | 0 | 0 | 0
O=C(COC(=O)/C=C/c1ccccc1[N+](=O)[O-])NNC(=O)c1ccc(F)cc1 | 0 | - | 0 | - | 0 | - | -
CN(C)c1ccc(NC(=S)NC23CC4CC(CC(C4)C2)C3)cc1 | 0 | 0 | 0 | 0 | 0 | - | -
COc1cccc(Nc2nc(C)cc(C)c2C(N)=O)c1 | 0 | 0 | 0 | 0 | 0 | - | -
COc1ccc(C2C(C(C)=O)=C(C)N=c3s/c(=C\c4cc(C)n(C)c4C)c(=O)n32)c(OC)c1 (stereo unspecified) | 0 | 0 | 0 | 0 | 0 | - | -
O=C(CCCOc1ccccc1)Nc1ccc(Cl)cn1 | 0 | 58 | 0 | 0 | 0 | 0 | 0
CCOc1ccccc1NC(=O)NCCCCc1ccccc1 | 0 | 0 | 0 | 0 | 0 | - | -
O=C(CN(C(=O)CCC(=O)Nc1nccs1)c1cccc(F)c1)NCCc1ccccc1 | 0 | 0 | 0 | 0 | 0 | - | -
Cc1ncc([N+](=O)[O-])n1CC(=O)Nc1ccc(F)c(F)c1 | 0 | 53 | 0 | 0 | 0 | 0 | 0
BrC(=C\c1ccccc1)/C=N/n1cnnc1 | 0 | - | - | 68.2 | - | - | - | PfM18AAP inh-2=60.8;CTSL1 confirm=0
O=C(NCc1nnc(SCC(=O)N2CCCCC2)o1)c1c(F)cccc1Cl | 0 | 0 | 0 | 0 | 0 | - | -
O=C(O)C1CCCN1S(=O)(=O)c1ccc(Cl)cc1 (stereo unspecified) | 0 | 0 | 0 | 0 | 0 | 0 | 0
O=C(NC(=S)NNC(=O)c1ccccc1O)c1ccco1 | 0 | 57 | - | 33 | - | 0 | 0 | PfM18AAP inh-2=30;CTSL1 confirm=0
CC(NC(=O)CN1c2cccc3cccc(c23)S1(=O)=O)c1ccc(S(N)(=O)=O)cc1 (stereo unspecified) | 0 | 0 | 0 | - | 0 | - | -
CC[C@@H]1C/C=C\Cc2ccccc2[C@H](C(=O)C[C@H](O)CC(C)=O)OC1=O | 0 | 0 | 0 | - | 0 | - | -
C[C@]12CC[C@@H]3c4ccc(O)cc4CC[C@H]3[C@@H]1CC[C@@H]2O | 0 | 0 | 0 | 0 | 0 | - | -
SMILES | PfGluPho inh | Yeast superoxide | APOBEC3G inh | PfM18AAP inh-1 | APOBEC3A inh | Superoxide pick | DHE counter | others
CSC1=NS(=O)(=O)c2c(C)nn(C)c2S1 | 63 | 0 | 0 | 57 | 0 | - | - | PfM18AAP inh-2=0;CTSL1 confirm=0;PfG6PD confirm=0
CC(C(=O)Nc1ccccc1Oc1ccccc1)c1ccccc1 (stereo unspecified) | 0 | 0 | 0 | 0 | 0 | - | -
O=C(NC1CCCCC1)C(c1ccncc1)N(C(=O)c1csnn1)c1ccccc1F (stereo unspecified) | 0 | 65 | 0 | 0 | 0 | 0 | 0
COc1ccc(N2CCN(C(=O)c3ccc(SC)cc3OC)CC2)cc1 | 0 | 0 | 0 | 0 | 0 | - | -
O=C(O)Cn1cc(/C=N/NC(=O)c2cc3cc(Br)ccc3o2)c2ccccc21 | 0 | 0 | 0 | 0 | 0 | - | -
COc1cc(SC)ccc1C(=O)N1CCN(c2ccccc2F)CC1 | 0 | 0 | 0 | 0 | 0 | 0 | 0
CC(=O)N1CCc2c(sc(NC(=O)CS(=O)(=O)c3ccc(F)cc3)c2C#N)C1 | 0 | 0 | 0 | - | 0 | - | -
COc1cc(OC)cc(C(=O)O/N=C(\N)c2ccncc2)c1 | 0 | 62 | 0 | 0 | 0 | 0 | 0
COCc1nnc(NC(=O)c2ccc(S(=O)(=O)N3CCOCC3)cc2)o1 | 0 | 0 | 0 | 0 | 0 | 0 | 0
CC(C)N1C(=O)C2(OCCCO2)c2cc(Br)ccc21 | 0 | 60 | 0 | 0 | 0 | 0 | 0
CCc1ccc(N2CC(C(=O)Nc3ccccc3N3CCCC3)CC2=O)cc1 (stereo unspecified) | 0 | - | - | - | - | - | -
Cc1nnsc1C(=O)NNC(=O)c1ccc(C(F)(F)F)cc1 | 0 | 63 | 0 | 0 | 0 | 0 | 0
C=CCSc1nnc(-c2ccc([N+](=O)[O-])cc2)o1 | 0 | 64 | 0 | 0 | 0 | 0 | 0
COc1ccc(CCNc2nc(=S)[nH]c3cc(OC)c(OC)cc23)cc1OC | 0 | 63 | 0 | 0 | 0 | 0 | 0
OC[C@H]1O[C@H](OCc2ccccc2)[C@H](O[C@@H]2OC[C@@H](O)[C@H](O)[C@H]2O)[C@@H](O)[C@@H]1O | 0 | 0 | 0 | - | 0 | - | -
Cc1c(C(=O)N2CCN(c3cccc(Cl)c3)CC2)cccc1[N+](=O)[O-] | 0 | 0 | 0 | 0 | 0 | 0 | 0
COCc1nnc(NC(=O)c2ccc(S(=O)(=O)N3CCCc4ccccc43)cc2)o1 | 0 | 0 | 0 | 0 | 0 | 0 | 0
C[C@H]1CN([C@@H](C)CO)C(=O)c2cc(Br)cnc2O[C@@H]1CN(C)C(=O)C1CCC1 | 0 | - | - | - | - | - | -
O=C(CNC(=O)C1CC1)Nc1ccc(F)c(F)c1F | 0 | 0 | 0 | - | 0 | - | -
CCN(CC(=O)Nc1c(F)cccc1F)C(=O)c1ccc(OCc2c(C)noc2C)cc1 | 0 | 0 | 0 | - | 0 | - | -
COc1cc(CN2CCN(Cc3ccc(C(F)(F)F)cc3)CC2)cc(OC)c1OC | 0 | 0 | 0 | 0 | 0 | - | -
Cc1ccc(-n2nc3c(=O)n(C(C)C(=O)NCc4ccc(Cl)cc4)nc(C)c3c2C)cc1 (stereo unspecified) | 0 | 0 | 0 | 0 | 0 | - | -
CSc1ccc(/C=N/Nc2nc(C)cc(C)n2)cc1 | 0 | 0 | 0 | 0 | 0 | - | -
Cc1nc(SCC(=O)N2CCCCCC2)[nH]c(=O)c1C | 0 | 0 | 0 | - | 0 | - | -
Cc1nn(-c2ccccc2)c(N2CCCC2)c1/C=N/Nc1ccc(S(N)(=O)=O)cc1[N+](=O)[O-] | 0 | 60 | 0 | 0 | 0 | 0 | 0
C[C@H](CO)N1C[C@H](C)[C@@H](CN(C)S(C)(=O)=O)Oc2ccc(NC(=O)c3ccncc3)cc2C1=O | 0 | 0 | 0 | - | 0 | - | -
COc1ccc([C@H]2CC(=O)C=C(/C=C/c3ccccc3)C2)cc1OC | 0 | 0 | 0 | - | 0 | - | -
